Source: PubChem BioAssay (several laboratories)
CSC inhib: blocks cancer stem cells. cancer stem cell-like cells viability, luminescence. inhibition, % at 7.5 µM. AID 2717. hit rate 1.1% among 300,000; in the data active = inhibition above about 75%; inconclusive = no clear call, values can overlap the other calls; tested in HMLE shEcad cells
Shn3 inh set2: inhibitors of Schnurri-3 3'UTR reporter in osteoblasts; Clone20 osteoblast Shn3 3'UTR firefly luciferase, 24 h; inhibition, % at 12.5 µM; hit rate 0.52% among 360,000; AID 588674;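 active = mean inhibition of at least 75% with every replicate also reaching 75%; inconclusive = mean inhibition at least 75% but some replicate below; inactive = mean inhibition below 75%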
Gli-Sufu antag: antagonists of Gli-Sufu signaling; Sufu-KO-LIGHT fibroblasts, Gli luciferase reporter luminescence; inhibition, % at 5 µM; hit rate 0.74% among 340,000;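 active = inhibition above about 55%, limit read from the data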
Mdm2 MdmX PPI: inhibitors of human Mdm2/MdmX interaction | inhibition, % at 8 µM | SaOS-2 split-luciferase Mdm2/MdmX complementation, luminescence | hit rate 3% among 330,000;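 active = inhibition of at least 50% at 8 µM in the primary screen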
Target sequence (O15151 whole entry, looked up): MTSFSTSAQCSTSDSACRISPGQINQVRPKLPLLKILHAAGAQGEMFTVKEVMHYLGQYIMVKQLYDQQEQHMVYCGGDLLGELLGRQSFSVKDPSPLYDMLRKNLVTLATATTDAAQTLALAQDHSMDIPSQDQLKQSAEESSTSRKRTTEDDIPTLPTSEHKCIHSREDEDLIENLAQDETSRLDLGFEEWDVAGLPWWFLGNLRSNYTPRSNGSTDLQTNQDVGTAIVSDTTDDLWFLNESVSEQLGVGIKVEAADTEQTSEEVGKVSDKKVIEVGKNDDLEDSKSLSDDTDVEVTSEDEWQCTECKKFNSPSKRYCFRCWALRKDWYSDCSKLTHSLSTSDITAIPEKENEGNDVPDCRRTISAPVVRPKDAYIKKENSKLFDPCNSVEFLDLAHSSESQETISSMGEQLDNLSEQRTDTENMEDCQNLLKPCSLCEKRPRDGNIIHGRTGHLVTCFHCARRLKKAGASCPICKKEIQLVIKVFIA
Target sequence (Q00987 whole entry, looked up): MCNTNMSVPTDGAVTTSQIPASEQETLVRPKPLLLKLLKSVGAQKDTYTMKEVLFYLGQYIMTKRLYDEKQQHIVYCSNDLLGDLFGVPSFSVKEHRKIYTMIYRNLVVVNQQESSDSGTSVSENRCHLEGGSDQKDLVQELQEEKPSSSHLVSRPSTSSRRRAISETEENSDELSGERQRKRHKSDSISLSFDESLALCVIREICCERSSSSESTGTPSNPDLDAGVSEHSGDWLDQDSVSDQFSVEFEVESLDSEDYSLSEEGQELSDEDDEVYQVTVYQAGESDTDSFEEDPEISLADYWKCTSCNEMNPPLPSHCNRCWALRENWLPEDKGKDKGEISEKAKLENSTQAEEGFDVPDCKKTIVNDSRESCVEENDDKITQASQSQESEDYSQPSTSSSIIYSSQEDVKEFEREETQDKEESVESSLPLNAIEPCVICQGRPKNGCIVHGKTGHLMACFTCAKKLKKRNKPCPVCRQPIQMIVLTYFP
PAX8 inh HTS: PAX8 transcriptional activity inhibition; hit rate 1.2% among 360,000; RMG-I TPO-luciferase reporter, SteadyGlo, 24 h; AID 652154; inhibition, % at 12.6 µM;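 active = mean replicate inhibition at least 60% with every replicate also reaching 60%; inconclusive = only one of the two criteria is met; inactive = mean below 60% and not all replicates reaching 60%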;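 also: luciferase light reporting Pax8 driven TPO promoter activity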
Beta apoptosis: blocks beta cell apoptosis. protection from apoptosis, % (concentration not given with the values). hit rate 0.8% among 300,000. INS-1E cytokine-induced death, ATP luminescence, 48 h; percent of positive-control rescue, neutral wells zero;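 active = Every replicate reaches about 75%, or at least half do and their mean reaches it too, limit read from the data; inconclusive = At least half of replicates reach the limit but their mean does not; inactive = Under half of replicates reach the limit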;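 also: higher means more ATP so stronger rescue from cytokine killing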
Mdm2-MdmX conf: confirmation of human Mdm2/MdmX interaction inhibitors; shares compounds with Mdm2 MdmX PPI; Mdm2-MdmX binding, luminescent assay; inhibition, % at 8 µM; hit rate 55% among 10,000; AID 489028; in the data active = inhibition above about 40%
Full FLuc ctr: full-length luciferase inhibition in Mdm2/MdmX counter-screen; inhibition, % at 8 µM; shares compounds with Mdm2 MdmX PPI; AID 504607; hit rate 77% among 6,200; SaOS-2 full-length luciferase counterscreen, luminescence;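 active = mean inhibition at 8 µM reaching about 37%, which flags the compound as non-specific, limit read from the data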;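 also: p53-null SaOS-2 cells with luciferase driven by a doxycycline-inducible promoter; compound on cells about two nights before reading with doxycycline added after day one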
A number is an active result; . = inactive; ? = inconclusive; / = no result given. Rows were chosen to be rich in hits. Some 4% of all compounds tested hit in one or more screens of this group.

SMILES | CSC inhib | Shn3 inh set2 | Gli-Sufu antag | Mdm2 MdmX PPI | PAX8 inh HTS | Beta apoptosis | Mdm2-MdmX conf | others
CCCCc1ccc(-c2csc(/C(C#N)=C\c3ccc(C)o3)n2)cc1 | . | . | . | . | / | . | /
C[C@@H]1CCCCO[C@@H](CN(C)C(=O)c2ccccc2)[C@@H](C)CN([C@@H](C)CO)C(=O)c2cc(NS(C)(=O)=O)ccc2O1 | / | / | / | / | . | / | /
CCOC(=O)C(C)(C)N(Cc1cccc(C)c1)S(=O)(=O)c1ccc(Cl)c([N+](=O)[O-])c1 | . | . | . | 57 | . | . | .
CCOc1cc(CNCc2ccccc2)ccc1OCc1ccc(Cl)cc1 | . | 92 | . | 55 | . | . | .
C[C@H](CO)N1C[C@H](C)[C@@H](CN(C)C)Oc2ccc(NS(C)(=O)=O)cc2C1=O | / | / | / | / | . | / | /
CO[C@H]1CN(C)C(=O)c2cc(NS(=O)(=O)c3ccccc3C)ccc2OC[C@@H](C)N(C)C[C@H]1C | / | / | / | / | . | / | /
C[C@@H]1CN([C@H](C)CO)C(=O)Cc2cc(NC(=O)CCC(F)(F)F)ccc2O[C@H]1CN(C)Cc1ccc(C(=O)O)cc1 | / | / | / | / | . | / | /
O=c1c2cccnc2[nH]c(=S)n1CCC1=CCCCC1 | . | . | . | 63 | . | . | .
C[C@H](CO)N1C[C@H](C)[C@H](CN(C)C(=O)c2ccccc2)OCCCC[C@H](C)Oc2ccc(NC(=O)Nc3ccccc3)cc2C1=O | / | / | / | / | . | / | /
CCCCn1c(N)c(-c2nc3ccccc3o2)c2c([N+](=O)[O-])nn(C)c(=O)c21 | . | . | . | . | . | . | /
COc1cc(C(=O)N/N=C(\C)c2ccccn2)cc(OC)c1OC | . | . | . | 77 | . | 83 | .
CN(C)CCNC(=O)c1cccc2nc3c(ccc4ccccc43)nc12 | / | . | . | / | . | / | /
CCOC(=O)c1c(C)n(-c2ccc(OC)cc2)c2ccc(O)c(CN(C)C)c12 | . | . | . | 63.7 | . | . | 43.9 | Full FLuc ctr=53.7
O=C(Nc1ccc(F)cc1)N[C@H]1CC[C@@H](CC(=O)N2CCOCC2)O[C@H]1CO | / | / | / | / | . | / | /
Cc1ccc(C(=O)NCCNc2nc3cc(C)c(C)cc3cc2C)cc1 | . | . | . | 65.1 | . | . | .
Cc1noc(C)c1S(=O)(=O)Nc1ccc2c(c1)C(=O)N([C@H](C)CO)C[C@@H](C)[C@@H](CN(C)S(=O)(=O)c1cccs1)O2 | / | / | / | / | . | / | /
C(=N\Nc1ncnc2sc3c(c12)CCC3)/c1ccncc1 | . | . | . | . | . | . | /
COc1ccc(C2c3c(ncn(CCCO)c3=N)Oc3ccc4ccccc4c32)cc1 (stereo not drawn) | . | . | . | 80.7 | . | . | 70.0 | Full FLuc ctr=56.5
CCOC(=O)c1ccc(-c2c(-c3cc(OC)c(OC)c(OC)c3)noc2C)cc1F | . | . | . | 62 | . | . | 52 | Full FLuc ctr=89
C[C@@H]1CN([C@@H](C)CO)C(=O)Cc2cc(NS(=O)(=O)c3ccc(F)cc3)ccc2O[C@H]1CN(C)S(=O)(=O)c1cn(C)cn1 | / | / | / | / | . | / | /
CCOC(=O)N/N=C\c1ccc([N+](=O)[O-])s1 | . | . | . | . | . | / | /
COc1ccccc1N1CCN(C(=O)c2ccc(-c3ccc(Cl)cc3)o2)CC1 | . | . | . | 56.5 | . | . | 55.6 | Full FLuc ctr=59.2
C[C@H]1CN([C@@H](C)CO)C(=O)c2cc(NC(=O)NC3CCCCC3)ccc2O[C@@H]1CN(C)CC1CCCCC1 | / | / | / | / | . | / | /
CC(=O)N1CC[C@@H]2[C@H](CO)Nc3ccc(-c4ccccc4)cc3[C@@H]21 | / | / | / | / | . | / | /
COc1ccc(C(=O)Nc2ccc3c(c2)C(=O)c2ccccc2C3=O)cc1OC | . | . | . | . | . | . | /
SMILES | CSC inhib | Shn3 inh set2 | Gli-Sufu antag | Mdm2 MdmX PPI | PAX8 inh HTS | Beta apoptosis | Mdm2-MdmX conf | others
Cc1noc(C)c1NC(=O)N[C@@H]1CC[C@H](CC(=O)NCCCN(C)C)O[C@H]1CO | / | / | / | / | . | / | /
COc1ccc(-c2ccc3c(c2)[C@@H]2[C@@H](CCN2S(=O)(=O)c2ccccc2F)[C@H](CO)N3C)cc1 | / | / | / | / | . | / | /
Cc1[nH]c2ccccc2c1/C=N/Nc1nc(Nc2ccccc2)nc(N2CCOCC2)n1 | . | . | . | 58 | . | . | .
Cn1cc(/C=N/n2cnc3scc(-c4ccc(Cl)cc4)c3c2=O)c2ccccc21 | . | . | . | 73 | 65 | . | 63 | Full FLuc ctr=63
C/C(=N\NC(=O)c1ccccc1)c1c(C)[nH]n(-c2ccccc2)c1=O | . | . | . | . | . | . | /
C[C@@H]1CCCCO[C@@H](CN(C)Cc2ccncc2)[C@@H](C)CN([C@H](C)CO)C(=O)c2cc(NC(=O)Nc3ccc(C(F)(F)F)cc3)ccc2O1 | / | / | / | / | . | / | /
CC(C)(C)c1cc(NCCCn2ccnc2)n2ncc(-c3ccc(Cl)cc3)c2n1 | 112 | . | . | 74 | / | . | 43 | Full FLuc ctr=.
C[C@H](O)C#Cc1ccc([C@@H]2[C@@H](CO)N3CCCCN(C(=O)c4ccncc4)C[C@H]23)cc1 | / | / | / | / | . | / | /
CCOc1ccc(C2NCCc3cc(OC)c(OC)cc32)cc1OC (stereo not drawn) | . | . | . | . | . | . | /
CCCOc1ccc(C(=O)NNC(=S)NC(=O)c2ccco2)cc1 | . | . | . | 50.6 | . | . | . | Full FLuc ctr=52.1
CC(NC(=O)CN(c1cccc(C(F)(F)F)c1)S(=O)(=O)c1ccc(Cl)c([N+](=O)[O-])c1)c1ccccc1 (stereo not drawn) | 98 | . | . | 82 | 61 | . | 55 | Full FLuc ctr=.
Cc1ccc(-c2cc(C(F)F)n3ncc(C(=O)Nc4c(C)nn(Cc5ccccc5Cl)c4C)c3n2)cc1 | . | . | . | 78 | . | . | .
Cc1ccc(Sc2c([N+](=O)[O-])c(=O)n(C)c3ccccc23)cc1 | 118 | . | . | 51 | . | . | .
N#C/C(=N/Nc1ccc(OC(F)(F)F)cc1)C(N)=S | . | . | 61.5 | 78.3 | 80.8 | 88.4 | 87.9 | Full FLuc ctr=.
COc1cccc(/C=N/NC(=O)c2c(C)nc3ccc(Cl)cn23)c1O | . | 90 | 84 | 68 | . | 123 | 78 | Full FLuc ctr=.
Cc1onc(C(=O)N2CCN(C(c3ccccc3)c3ccccc3)CC2)c1[N+](=O)[O-] | . | . | . | 71 | 97 | . | 88 | Full FLuc ctr=52
Cn1nc(C(=O)Nc2ccc3c(c2)OCCO3)c2ccccc2c1=O | / | . | . | . | . | . | /
CCN(CC)CCC(=O)N1c2ccccc2Sc2ccc(Cl)cc21 | . | . | . | 56 | . | . | . | Full FLuc ctr=65
CSc1cccc(NC(=O)NCc2cccc(CNC(=O)Nc3cccc(SC)c3)c2)c1 | / | . | . | 56 | . | / | 46 | Full FLuc ctr=67
CCCN1C[C@H](C)[C@H](OC)CN(C)C(=O)c2cc(NC(=O)C3CCC3)ccc2OC[C@@H]1C | / | / | / | / | . | / | /
C[C@@H](NC(=O)C[C@H]1CC[C@H]2[C@@H](COC[C@@H](O)CN2Cc2cc(F)ccc2F)O1)c1ccccc1 | / | / | / | / | . | / | /
CN(C)C(=O)c1cc2c(c(-c3cccc(-c4ccc(F)cc4)c3)n1)[C@H](CCO)N([S@@](=O)C(C)(C)C)C2 | / | / | / | / | . | / | /
